Where “and” joins values, the source holds several entries; their conditions need not be identical. Identical values can stand only once. Calls of active or inactive are those of the source.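 How the source made its calls: active means GFP response vs DMSO above 150% with enough events counted; inconclusive means fewer than 70 events counted for a yeast strain; inactive means the rest.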
Assay: yeast MEP2-GFP fusion level changes, TOR pathway – flow cytometry, third cherry pick, S. cerevisiae, confirmation (AID 504321);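 further: median per-cell GFP fluorescence by flow cytometry across all yeast cells; ratio of sample to DMSO median GFP so 100% equals the DMSO level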
Conditions: S. cerevisiae MEP2-GFP strain, 3 h, at 10 µM, active compounds read high

SMILES	GFP response vs DMSO
CCCC(=O)Nn1cnc2c(c1=O)C1(CCCC1)Cc1ccccc1-2	105% (inactive)
O=C(N/N=C/c1ccccc1)c1cccc2ccccc12	103% (inactive)
Cc1ccc(NC(=O)O/N=C2\CCCCC2c2ccc([N+](=O)[O-])cc2[N+](=O)[O-])cc1 (centres undefined)	105% (inactive)
N#Cc1c(N)nc(N)nc1Nc1ccc(Br)cc1	110% (inactive)
Oc1c(Br)cc(Br)c2cccnc12	189% (active)
COCCCNc1nc(N)c([N+](=O)[O-])c(Nc2ccccc2OC)n1	110% (inactive)
OCCN1CCN(c2ncnc3ccc(Br)cc23)CC1	112% (inactive)
Cc1cccc(Nc2cc(=O)[nH]c(=O)[nH]2)c1	108% (inactive)
COc1ccc(NC(=O)ON=C2c3ccccc3-c3ccccc32)cc1	105% (inactive)
CSc1nc(Nc2ccc(Cl)cc2)c(C#N)c(=O)[nH]1	108% (inactive)
COc1ccc(OC)c(Nc2nc(NCCC(C)C)nc(N)c2[N+](=O)[O-])c1	108% (inactive)
CCN(CC)C(=O)Oc1cc(=O)n(C)c2ccccc12	112% (inactive)
COc1ccc(-c2cc(C(F)(F)F)nc(S(C)(=O)=O)n2)cc1OC	114% (inactive) and 121% (inactive)
O=c1cc(C(F)(F)F)[nH]c2c(OC(F)(F)F)cccc12	114% (inactive)
COc1ccc(OC)c(N/C(C)=C/C(=O)c2ccccc2)c1	114% (inactive)
C/C(=C\C(=O)c1ccc(C)cc1)Nc1cccc(O)c1	108% (inactive)
O=C(O)CCS(=O)(=O)c1nc(-c2cccs2)cc(C(F)(F)F)n1	116% (inactive)
CCCC(=O)Nn1cnc2c(c1=O)C1(CCCCC1)Cc1ccccc1-2	105% (inactive)
C/C(=C\C(=O)c1ccc(Cl)cc1)Nc1ccc(Br)cc1	105% (inactive)
NC(=O)COc1cccc2cccnc12	108% (inactive)

SMILES	GFP response vs DMSO
CCC(C)Nc1nc(N)c([N+](=O)[O-])c(Nc2ccccc2OC)n1 (centres undefined)	114% (inactive)
COCCNc1nc(N)c([N+](=O)[O-])c(Nc2ccc(F)cc2)n1	105% (inactive)
Cc1nc(Nc2ccc(Br)cc2Br)c([N+](=O)[O-])c(=O)[nH]1	112% (inactive)
CCc1c(C)nc2c(OC)cccc2c1Cl	110% (inactive)
Brc1ccc2ncnc(NCc3ccccc3)c2c1	105% (inactive)
CCC(C)Nc1nc(N)c([N+](=O)[O-])c(Nc2cc(OC)ccc2OC)n1 (centres undefined)	114% (inactive)
O=C(O)c1ccc(C=NNC(=O)c2cccc3ccccc23)cc1	103% (inactive)
Cc1ccc(C)c(Nc2ncnc(N)c2[N+](=O)[O-])c1	108% (inactive)
Nc1nc(NCCOCCO)nc(Nc2cccc(F)c2)c1[N+](=O)[O-]	108% (inactive)
Cc1cc(C)c2ccc(C(=O)O)nc2c1O	112% (inactive)
O=C(Nc1ccccc1)O/N=C1\CCCCC1c1ccc([N+](=O)[O-])cc1[N+](=O)[O-] (centres undefined)	105% (inactive)
COc1cccc(N/C(C)=C/C(=O)c2ccc(Br)cc2)c1	101% (inactive)
COc1ccc(NC(=O)O/N=C2/CCCc3ccc(OC)cc32)cc1	112% (inactive)
C=CCNc1nc(N)c([N+](=O)[O-])c(Nc2ccccc2OC)n1	103% (inactive)
O=C(Nc1cccc(Cl)c1)ON=C1c2ccccc2-c2ccccc21	110% (inactive)
Cc1ccc(NN2C(=O)C=C(c3ccccc3)C2=O)cc1	140% (inactive)
Nc1[nH]c(=O)nc(Nc2ccccc2)c1N=O	108% (inactive)
Cc1ccc2nc(-c3ccc(NC(=O)c4cccnc4)cc3)oc2c1	114% (inactive)
COc1ccc(OC)c2c(=O)cc(C(=O)O)[nH]c12	105% (inactive)

Source: PubChem BioAssay AID504321 (NMMLSC, 2011)
